Screens as filed in PubChem BioAssay.
Sampled rows, rich in hits. Any-hit rate of the full collection: about 2%.
KKLEB tox: cytotoxicity in KKLEB CF airway cells, primary screen, cytotoxicity control for CF NF-kB inhibitor project, cell-based, uHTS, fluorescence assay plates; 0.36% of 360,000 active; activity change (cytotoxicity), % at 5 µM; KKLEB CF airway cells viability, ATPlite luminescence, overnight; stronger effect = lower value; cells stimulated with P. aeruginosa culture filtrate; AID 602141, 2011;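 active = corrected activity change at or below -50% at 5 µM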
EWS-Fli inh: EWS/Fli-driven NR0B1 reporter inhibitors, primary screen, A673 cells, NR0B1 luciferase, luminescence, MLPCN library. inhibition, % at 12.6 µM. viability-normalised. 0.67% of 350,000 active;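 active = mean inhibition of at least 50% after viability correction, with every replicate also passing that limit; inconclusive = mean reaches 50% but only one of two replicates passes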;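 also: firefly luciferase signal divided by Alamar Blue viability fluorescence both relative to DMSO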
Shn3 3UTR inh: reduction of Shn3 3'UTR firefly luciferase signal, primary screen, Schnurri-3 inhibitor project, cell-based, Clone20 osteoblasts, set 2; Clone20 osteoblast Shn3 3'UTR firefly luciferase, 24 h; inhibition, % at 12.5 µM; 0.52% of 360,000 active; AID 588674, 2011;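 active = mean inhibition of at least 75% with every replicate also reaching 75%; inconclusive = mean inhibition at least 75% but some replicate below; inactive = mean inhibition below 75%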
CF NFkB block: inhibitors of PAF-induced NF-kB signaling, primary screen, cell-based, GFP fluorescence, uHTS. AID 588850, 2011. 0.86% of 360,000 active. inhibition, % at 5 µM. KKLEB NF-kB-GFP reporter, GFP fluorescence overnight;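 active = at least 50% inhibition at 5 µM, scaled per plate between neutral and stimulator controls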;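 also: PAF is a Pseudomonas aeruginosa culture filtrate used as stimulus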
LGR2 inh: inhibitors of bursicon-induced LGR2 CRE-luciferase signal, primary screen, cell-based, HEK293, CRE-luciferase reporter, bursicon stimulation. Drosophila bursicon receptor LGR2 (rickets). bursicon-stimulated, 4 h. inhibition, % at 9.99 µM. 0.35% of 380,000 active. AID 720647, 2013;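 active = drop in luminescence signal, shown as inhibition above about 50% in the replicate tests, limit read from the data, passing the limit was not always enough; inconclusive = probably only some replicates passing the limit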;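 also: agonist challenge used bursicon conditioned medium at about half maximal strength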
PAX8 reporter: inhibitors of PAX8-driven TPO luciferase reporter, primary screen, RMG-I cells, single concentration. SteadyGlo, 24 h. inhibition, % at 12.6 µM. 1.2% of 360,000 active;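 active = mean replicate inhibition at least 60% with every replicate also reaching 60%; inconclusive = only one of the two criteria is met; inactive = mean below 60% and not all replicates reaching 60%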;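 also: luciferase light reporting Pax8 driven TPO promoter activity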
A number is an active result; 0 = inactive; ? = inconclusive; - = no result given.

SMILES	KKLEB tox	EWS-Fli inh	Shn3 3UTR inh	CF NFkB block	LGR2 inh	PAX8 reporter
O=[N+]([O-])c1ccc(O)c(Nc2ncnc3ccc(Br)cc23)c1	0	0	0	58	0	0
CCC(C)NCC(=O)Nc1cc(S(=O)(=O)N(CC)c2ccccc2)ccc1Cl (centres undefined)	0	-	0	0	0	0
CCCCN1C2=NCCCN2c2ccccc21	0	-	0	0	-	-
COC/C=C/C1=CC2=CC(=O)C(C)(OC(=O)c3cnc4ccccc4n3)C(=O)C2=CN1c1ccccc1 (centres undefined)	-	0	-	-	0	67
CCOC(=O)c1c(OCC)[nH]c2c1cc(O)c1ccccc12	0	-	0	85	-	-
O=C(C[C@H]1CC[C@H]2[C@@H](COC[C@@H](O)CN2Cc2cccc(C(F)(F)F)c2)O1)NCCc1ccccc1	-	0	-	-	0	0
C[C@@H]1CCCCO[C@@H](CN(C)C(=O)C2CCCCC2)[C@H](C)CN([C@H](C)CO)C(=O)c2cc(NC(=O)Nc3ccc(F)cc3)ccc2O1	-	0	-	-	0	86
CCC(=O)N1C[C@@H](C)[C@H](OC)CN(C)C(=O)c2cc(NC(=O)COC)ccc2OC[C@H]1C	-	0	-	-	0	0
C[C@@H]1CCCCO[C@@H](CN(C)C(=O)Nc2ccc(C(F)(F)F)cc2)[C@H](C)CN([C@@H](C)CO)C(=O)c2cc(NC(=O)Nc3ccc(C(F)(F)F)cc3)ccc2O1	-	0	-	-	0	77.4
CO[C@@H]1CC[C@@H]2CCN(C)C(=O)[C@@H](C)N(C)C(=O)c3cccc(C#N)c3OC[C@@H]1O2	-	0	-	-	0	0
C=CCn1c(C)c(/C=C/c2cc[n+](C)cc2)c2ccccc21	0	0	0	0	0	0
Cc1nc([N+](=O)[O-])c(Br)n1CC(=O)c1ccc2ccccc2c1	-51.8	-	95.0	63.7	-	-
Cc1cc(-n2c(C)cc(C(=O)CSc3nncn3C)c2C)no1	0	0	90	0	0	0
C=CC(C)(C)c1c(O)c(CC=C(C)C)c(O)c2c(=O)c3ccc(O)c(O)c3oc12	0	-	89	54	-	-
CO[C@@H]1CN(C)C(=O)c2ccc(NC(=O)NC(C)C)cc2OC[C@@H](C)N(S(C)(=O)=O)C[C@@H]1C	-	0	-	-	0	0
C=CCC[C@H](Cc1ccc(F)cc1)C(=O)OC[C@H](Cc1c[nH]c2ccccc12)NC(=O)[C@@H](CC=C)CC(=O)N[C@H](CO)Cc1ccccc1	0	0	91.5	0	0	0
C[C@H]1CN([C@@H](C)CO)S(=O)(=O)c2ccc(-c3ccc(C#N)cc3)cc2O[C@@H]1CN(C)Cc1ccccn1	-	67	-	-	0	?
Cc1ccc(S(=O)(=O)N(C)C[C@H]2Oc3cc(C#Cc4ccncc4)ccc3S(=O)(=O)N([C@@H](C)CO)C[C@H]2C)cc1	-	0	-	-	-	104
O=C(CN1CCOCC1)NCC[C@@H]1CC[C@@H](NC(=O)Nc2ccc(C(F)(F)F)cc2)[C@@H](CO)O1	-	0	-	-	0	0
COCC(=O)N1[C@H](C#N)[C@H](c2ccc(C3=CCCC3)cc2)[C@H]1CO	-	0	-	-	0	0
CO[C@@H]1CN(C)C(=O)c2ccc(NC(=O)C3CCOCC3)cc2OC[C@@H](C)NC[C@H]1C	-	0	-	-	0	-
Cc1noc(C)c1NC(=O)N(C)C[C@@H]1OCCCC[C@H](C)Oc2ccc(NC(=O)c3ccncc3)cc2C(=O)N([C@@H](C)CO)C[C@@H]1C	-	0	-	-	0	0
C[C@@H]1CN([C@@H](C)CO)C(=O)c2cc(NC(=O)Nc3ccc4c(c3)OCO4)ccc2O[C@@H](C)CCCCO[C@@H]1CN(C)Cc1ccc(C(F)(F)F)cc1	-	0	-	-	0	0
O=C(c1ccoc1)N1CCN(c2cc(-c3cccc(F)c3)nc3cc(-c4cccc(Cl)c4)nn23)CC1	0	0	90.8	0	0	0
O=C(NCC(c1cccs1)N1CCOCC1)c1cc([N+](=O)[O-])cc([N+](=O)[O-])c1 (centres undefined)	0	0	0	0	0	0
ClC(Cl)(Cl)c1nc2ccccc2n2nncc12	0	0	0	0	0	86
COc1ccc(COc2cc(-c3cccc(OC)c3)nc3ccc(NC(=O)C(C)C)cc23)cc1	0	55.0	0	0	0	0
O=C1C(C2=NC(C(=O)O)C3C(=O)N(c4ccc(Cl)cc4)C(=O)C23)=C(O)c2ccccc21 (centres undefined)	0	-	0	0	-	-
